According to PubChem BioAssay AID1159580 (chemical genetic matrix, 2015):
Out of some 5,500 compounds screened, about 2,000 (36%) were called active. Roughly 18% stayed inconclusive and do not appear here. Rule as the data show it: active = normalized growth mostly below about 0.91 (no sharp cut-off); inconclusive = no clear call, values can overlap the other calls; inactive = mostly above about 0.92. The list shows a part of the results.

Experiment: chemical genetic growth profiling, strain panel (AID 1159580);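 also: tested at 20 µM; growth read once vehicle control cultures reached saturation at 30 °C; 1 = growth at the plate median or of vehicle wells; lower values mean less growth of the strain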
Details: S. cerevisiae deletion strains, growth OD

Measured: normalized growth

CS(=O)(=O)/C(C#N)=C/c1ccccc1OCc1c(Cl)cccc1Cl
inactive: locus YAR019C, strain CDC15, hits give low values 0.978 | locus YBL105C, strain PKC1, hits give low values 0.958 | locus YBR135W, strain CKS1, hits give low values 0.964 | locus YBR136W, strain MEC1, hits give low values 0.958 | locus YBR160W, strain CDC28, hits give low values 0.954 | locus YDL017W, strain CDC7, hits give low values 0.961 | locus YDL028C, strain MPS1, hits give low values 0.956 | locus YDL101C, strain DUN1, hits give low values 0.958 | locus YDL108W, strain KIN28, hits give low values 0.942 | locus YDL132W, strain cdc53, hits give low values 0.96 | locus YDL214C, strain PRR2, hits give low values 0.926 | locus YDR052C, strain DBF4, hits give low values 0.957 | locus YDR054C, strain cdc34, hits give low values 0.975 | locus YDR226W, strain ADK1, hits give low values 0.969 | locus YDR477W, strain SNF1, hits give low values 0.943 | locus YER123W, strain YCK3, hits give low values 0.913 | locus YER133W, strain GLC7, hits give low values 0.953 | locus YFL009W, strain cdc4, hits give low values 0.977 | locus YFL029C, strain CAK1, hits give low values 0.979 | locus YFR003C, strain YPI1, hits give low values 0.965 | locus YFR019W, strain FAB1, hits give low values 0.961 | locus YFR028C, strain CDC14, hits give low values 0.974 | locus YGR040W, strain KSS1, hits give low values 0.91 | locus YGR052W, strain FMP48, hits give low values 0.97 | locus YGR092W, strain DBF2, hits give low values 0.934 | locus YHR030C, strain SLT2, hits give low values 1.02 | locus YHR079C, strain IRE1, hits give low values 1.03 | locus YHR082C, strain KSP1, hits give low values 1.01 | locus YHR205W, strain SCH9, hits give low values 0.916 | locus YIL147C, strain SLN1, hits give low values 0.956 | locus YJL095W, strain BCK1, hits give low values 0.976 | locus YJL128C, strain PBS2, hits give low values 0.918 | locus YJL157C, strain FAR1, hits give low values 0.95 | locus YJR016C, strain ILV3, hits give low values 0.973 | locus YJR066W, strain TOR1 (second series), hits give low values 0.947 | locus YJR066W, strain TOR1, hits give low values 1.04 | locus YKL048C, strain ELM1, hits give low values 0.901 | locus YKL067W, strain YNK1, hits give low values 0.942 | locus YKL101W, strain HSL1, hits give low values 0.892 | locus YKL193C, strain SDS22, hits give low values 0.968 | locus YKL203C, strain TOR2, hits give low values 0.996 | locus YLR113W, strain HOG1, hits give low values 0.866 | locus YLR133W, strain CKI1, hits give low values 0.92 | locus YLR403W, strain SFP1, hits give low values 0.885 | locus YML070W, strain DAK1, hits give low values 0.923 | locus YMR001C, strain CDC5, hits give low values 0.966 | locus YMR205C, strain PFK2 (second series), hits give low values 0.953 | locus YMR277W, strain FCP1, hits give low values 0.978 | locus YNL006W, strain LST8, hits give low values 0.973 | locus YNL020C, strain ARK1, hits give low values 0.926 | locus YNL161W, strain CBK1, hits give low values 0.964 | locus YNL183C, strain NPR1, hits give low values 1.02 | locus YNL207W, strain RIO2, hits give low values 0.946 | locus YNL222W, strain SSU72, hits give low values 0.966 | locus YNL307C, strain MCK1 (second series), hits give low values 0.945 | locus YOL078W, strain AVO1, hits give low values 0.962 | locus YOL136C, strain PFK27, hits give low values 0.879 | locus YOR061W, strain CKA2, hits give low values 0.922 | locus YOR119C, strain RIO1, hits give low values 0.986 | locus YOR231W, strain MKK1, hits give low values 0.948 | locus YOR329C, strain SCD5, hits give low values 0.968 | locus YPL031C, strain PHO85, hits give low values 0.934 | locus YPL153C, strain RAD53, hits give low values 0.95 | locus YPL204W, strain HRR25, hits give low values 0.897 | locus YPL209C, strain IPL1, hits give low values 0.967 | locus YPL256C, strain CLN2, hits give low values 0.979 | locus YPR025C, strain CCL1, hits give low values 0.969 | locus YPR106W, strain ISR1, hits give low values 0.948 | locus YPR111W, strain DBF20, hits give low values 0.924 | strain NNK1, hits give low values 0.966 | strain TSCII, hits give low values 0.962
